Compound activity: PubChem, The Scripps Research Institute Molecular Screening Center
A selection: hits, their analogues and other compounds. The true share with any hit is near 5.7%.
ssDAF-12 act – activators of S. stercoralis DAF-12 nuclear receptor | AID 652126 | 370,000 tested, 1% active | HEK293 ssDAF-12/GRIP1 lit1-tk-luc reporter, luminescence; % of 3 µM dafachronic acid response | activation, % at 6.8 µM;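 active means activation above the mean over all tested compounds plus 3 SD, cut at about 0.9% in these data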
DAX1 inh-1 – inhibitors of human orphan nuclear receptor DAX1 (NR0B1); P51843; inhibition, % at 6.75 µM; HEK293 Gal4-DAX1 luciferase reporter, luminescence; 340,000 tested, 0.99% active;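 active means inhibition above the mean over all tested compounds plus 3 SD, cut at about 4.2% in these data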;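 further: inhibition shows as a rise in luminescence from relieved DAX1 repression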
Target sequence (P51843 207-470 limits assumed): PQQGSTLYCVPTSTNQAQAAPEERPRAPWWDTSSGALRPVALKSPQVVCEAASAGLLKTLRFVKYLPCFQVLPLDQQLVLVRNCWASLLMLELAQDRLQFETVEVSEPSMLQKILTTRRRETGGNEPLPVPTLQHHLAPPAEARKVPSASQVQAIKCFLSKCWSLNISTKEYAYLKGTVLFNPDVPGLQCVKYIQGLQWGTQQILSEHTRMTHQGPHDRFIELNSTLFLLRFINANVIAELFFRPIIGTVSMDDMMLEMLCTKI
hgDAF-12 ag – agonists of H. glycines DAF-12 nuclear receptor. HEK293 GAL4-hgDAF12 UAS-luciferase reporter, agonist luminescence; normalized to butyrate control. activation, % at 6.8 µM. 370,000 tested, 1.8% active;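 active means activation above a cutoff set at the mean of all screened compounds plus 3 SD, cut at about 10% in these data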
hcDAF-12 act – activators of H. contortus DAF-12 nuclear receptor; HEK293 hcDAF-12 lit1-tk-luc reporter, luminescence; 0% DMSO, 100% Δ7-dafachronic acid; activation, % at 6.8 µM; 370,000 tested, 1.4% active; AID 652067;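 active means activation above the mean of all tested compounds plus 3 SD, cut at about 5.5% in these data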
AHR activator – activators of human aryl hydrocarbon receptor; AHR-responsive luciferase reporter cells, luminescence; activation, % at 5 µM; 320,000 tested, 2.5% active; P35869; AID 2796; in the data active means activation above about 47%
DAX1 inh-2 – blocks DAX1 repression of SF-1 activated StAR promoter; inhibition, % at 6.8 µM; HEK293T StAR-luciferase reporter, SF-1/DAX-1 repression relief; AID 652010; 370,000 tested, 1.1% active;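 active means inhibition above the mean over all tested compounds plus 3 SD, cut at about 3.6% in these data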;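 further: higher inhibition means more luminescence from relief of DAX-1 repression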
Each line names hits and unclear results; the compound was inactive in the other large screens.

COc1cccc(F)c1C(=O)NC(=O)Nc1ccc2nc(C)oc2c1	none (no result: ssDAF-12 act, hgDAF-12 ag, hcDAF-12 act, DAX1 inh-2)
COC(=O)C1=C(C)N(Cc2ccccc2C(F)(F)F)C(=NCc2cc(OC)c(OC)c(OC)c2)NC1c1ccc(Cl)cc1 (stereo not drawn)	none (no result: DAX1 inh-1, AHR activator)
COc1ccc(Cc2nc3ccc(C(=O)NCC(C)(C)OC)cc3o2)cc1	DAX1 inh-1 4.6
C/C(=N\NC(=O)c1ccccc1OCCOc1ccccc1)c1ccccc1F	none (no result: AHR activator)
O=C(Nc1ccc2c(c1)OCO2)N1CCN(c2ccc(F)cc2)CC1	AHR activator 58
CC(=O)c1ccc(NS(=O)(=O)c2ccc3c(c2)CCC(=O)N3)cc1	none
Cc1cc(OCCCn2ccnc2)cc(C)c1Cl	none
CN(C)/C=C(\C#N)C(=O)Nc1ccc(F)c(Cl)c1	ssDAF-12 act 1.3
O=C(NCCC1=CCCCC1)NC12CC3CC(CC(C3)C1)C2	DAX1 inh-2 3.7
COc1ccc(CCN2C(=NC(=O)C(C)C)SC3CS(=O)(=O)CC32)cc1 (stereo not drawn)	none
S=C(NCCc1ccccc1)Nc1ccc(Cl)cc1	hgDAF-12 ag 10.8
O=c1c2ccccc2[nH]c(=S)n1CCCn1ccnc1	AHR activator 67.7
COc1ccccc1-n1cnnc1SCC(=O)NCC1CCCO1 (stereo not drawn)	none
CCC(=O)NC(Cc1ccccc1)c1nc2ccccc2[nH]1 (stereo not drawn)	DAX1 inh-1 4.2 (no result: AHR activator)
Cc1cccc(NC(=O)CSc2nc3c([nH]c4ccccc43)c(=O)n2C)c1	hcDAF-12 act 6.0
O=C(Nc1ccc2c(c1)OCO2)N1CCCc2ccccc21	AHR activator 56
O=C(NCCSc1ccc(Br)cc1)c1ccccc1	none
COc1ccc(/C=N/Nc2ccc(C(=O)O)cc2)c(OC)c1OC	none
Cc1ccc(C(=O)NC2CCSC2=O)cc1 (stereo not drawn)	none
CC1=C(C(N)=O)C(c2cccs2)n2nc(-c3cccc(Cl)c3)nc2N1 (stereo not drawn)	AHR activator 67 (no result: ssDAF-12 act, hgDAF-12 ag, hcDAF-12 act, DAX1 inh-2)
Cc1ccc(SCC(=O)OCC(=O)NCCCc2ccccc2)cc1	none
COc1ccc(OC)c(/C=N/Nc2cc(C)nc(N3CCOCC3)n2)c1	AHR activator 67.8 (no result: DAX1 inh-1)
COc1ccc(N2Cc3ccccc3C2=NC(=O)c2cncc(Br)c2)cc1	none
CCn1nc(C(=O)Nc2cccc(C(F)(F)F)c2)c(Cl)c1Cl	none
COc1ccc(-c2cc(=Nc3ccc(C)cc3)c3ccccc3o2)cc1	none
COc1ccccc1NC(=S)N1CCC(c2nc3cc(C)c(C)cc3[nH]2)CC1	AHR activator 52.0
CN(C(=O)COC(=O)CSc1ccc([N+](=O)[O-])cc1)C1CCS(=O)(=O)C1 (stereo not drawn)	ssDAF-12 act 1.5
CC(=O)c1c(N2CCCC2)[nH]c(-c2ccccc2)nc1=S	none
COc1cc(C(=O)COC(=O)c2ccc([N+](=O)[O-])o2)cc(OC)c1OC	none
Cc1ccc(NS(=O)(=O)c2cc(NC(=O)c3ccc4c(c3)NC(=O)CS4)ccc2Cl)c(C)c1	AHR activator 54
CN(C)S(=O)(=O)c1ccc(NC(=O)C2COc3ccccc3O2)cc1 (stereo not drawn)	DAX1 inh-1 4.5
COc1ccc(N2CCN(C(=O)COC(=O)c3ccc(OC(F)F)cc3)CC2)cc1	none
CC(=O)c1cccc(Nc2cc(C)nc3c(C)cc(C)cc23)c1	AHR activator 56
Cc1cc(NC(=O)C(C)SCC(=O)Nc2nnc(CC(C)C)s2)no1 (stereo not drawn)	DAX1 inh-2 3.6
Cc1ccc(-n2c(SCC(=O)Nc3cc(C)on3)nc3c([nH]c4ccccc43)c2=O)cc1	none
COc1ccc(-c2c(-c3ccc(OC)nc3)c3ccccc3n2C)cc1	AHR activator 63
CCN(CC)c1ccc(NC(=S)Nc2ccc(F)cc2)cc1	hgDAF-12 ag 12 (no result: AHR activator)
CC1(c2ccccc2Cl)NC(=O)N(CC(=O)Nc2cccnc2Cl)C1=O (stereo not drawn)	none
CCn1c(SCC(=O)NCC2CCCO2)nnc1-c1ccc(Cl)cc1 (stereo not drawn)	none
Cc1nc2nc(C)c(NS(=O)(=O)c3ccc(Cl)cc3)c(=O)n2[nH]1	hcDAF-12 act 6.4
Cc1cc(C)c(C)c(S(=O)(=O)N2CCN(C(=O)C3CCC3)CC2)c1C	none
COc1ccc(N(CC(=O)NC2CCCCC2)C(=O)c2ccc(C)s2)cc1OC	none
CCOc1ccc(-c2ccc(SCC(=O)Nc3nnc(CC)s3)nn2)cc1	hgDAF-12 ag 13, DAX1 inh-2 3.7
O=C(N/N=C/c1ccco1)C1CCCC1	none (no result: ssDAF-12 act, hgDAF-12 ag, hcDAF-12 act, DAX1 inh-2)
O=C(COC(=O)C1=COCCO1)Nc1cccc(Oc2ccccc2)c1	none
CC1=Nc2ccccc2/C1=C\c1sc(Nc2ccc(C)cc2)nc1O	AHR activator 79
CC(C)c1ccc(NCCC(=O)c2cccs2)cc1	none
COc1ccc(S(=O)(=O)N2CCCOC2CNC(=O)C(=O)NCCCN2CCOCC2)cc1C (stereo not drawn)	none
O=C(Nc1ccc(Br)c(C(F)(F)F)c1)c1ccc(C(F)(F)F)cc1	none (no result: DAX1 inh-1)
O=C(CNCC1CCCO1)Nc1ccc([N+](=O)[O-])cc1C(=O)Nc1ccccc1F (stereo not drawn)	none
O=C(N/N=C/c1ccc(-c2ccccc2C(=O)O)o1)c1cccs1	hgDAF-12 ag 12
Cc1ccc(NC(=O)N2CCCc3ccccc32)cc1	none
O=C(CN1CCCc2ccccc21)N/N=C/c1ccccc1O	AHR activator 47.4
COc1cc(SC)ccc1C(=O)OCC(=O)NC(=O)NC(C)C	none
CCOC(=O)NN1C(=O)c2ccccc2NC1c1ccc(OC)c(OC)c1 (stereo not drawn)	DAX1 inh-1 4.6
COc1cccc(C(=O)/C(C#N)=N/Nc2cccc(-c3ccnc(C)n3)c2)c1	none
N/C(=N\OC(=O)COc1ccc(Br)cc1Cl)c1cccnc1	hgDAF-12 ag 12
COc1ccc(CNC(=O)C2CC(C)=C(C)CC2C(=O)O)cc1OC (stereo not drawn)	DAX1 inh-1 4.5
O=C(COC(=O)c1c(F)cccc1Cl)NC1CCCC1	none
O=C(Cn1cncn1)N/N=C/c1cccc2ccccc12	AHR activator 70
O=C(CCNC(=O)c1ccccc1Cl)NNC(=O)c1ccccc1O	AHR activator 68
COC(=O)c1ccc2nc(-c3ccc(C)cc3)c(CC3CCCCC3)n2c1	ssDAF-12 act 1.8, DAX1 inh-2 3.9 (no result: DAX1 inh-1, AHR activator)
CCCCCCn1cc(CN2CC(N3CCN(C4CCN(C)CC4)CC3)CS2(=O)=O)nn1 (stereo not drawn)	DAX1 inh-2 4.4 (no result: DAX1 inh-1, AHR activator)
Cc1occc1C(=O)N/N=C/C=C/c1ccccc1	none
O=C(NC(=S)Nc1cccnc1)c1cccs1	none
